In PubChem BioAssay (NCI) one finds growth data, which are given here for 40 compounds.

SMILES strings stand for the structures. Compounds without any hit were thinned out: in the full panel of roughly 83,000, 20% have a hit.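 Plates (96-well) were seeded with cells, treated with compound at one concentration, and incubated for 48 hours before percent growth was determined.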 Values without a mark were called inactive. Calls of active or inactive are those of the source.

In this assay the test system is SK-MEL-28 melanoma. As to the kind of experiment: NCI-60 one-dose screen, 48 h (100 = growth as untreated, 0 = no growth, -100 = all killed). The settings on record: 10 µM unless noted. Here is the method:
Growth inhibition of the SK-MEL-28 human tumor cell line is measured as a screen for anti-cancer activity. Cells are grown in 96 well plates and exposed to the test compound for 48 hours. Compounds are tested at a single concentration, which is 10^-5 M for most compounds. The reported endpoint is percent growth (GI% or GIPRCNT), where numbers from 0 - 100% represent growth inhibition, and numbers from -100% - 0 represent cell death. For example, a value of 40 represents 60% growth inhibition. A value of 0 means no net growth occurred over the course of the experiment. A value of -40 indicates 40% of cells at the beginning of the experiment died by the end of the experiment. A value of -100 means all cells are dead at the end of the experiment.
NCI-60 Human Tumor Cell Lines Screen was performed using the standard one-dose NCI protocol, which is described in more detail at https://dtp.cancer.gov/discovery_development/nci-60/default.htm.
Compounds with GIPRCNT values below 10 were considered active. Activity score was based on GIPRCNT using the following formula: […]
Score is 0 for GIPRCNT values of 100 or above, 50 for GIPRCNT values of 0, and 100 for GIPRCNT values of -100.
Take `Oc1ccc(CSc2nnc(-c3ccncc3)o2)c2cccnc12`: the growth is 39.7%.
Consider `c1ccc(-c2n(Cc3ccc4ccccc4c3)c3c4ccccc4c4ccccc4c3[n+]2Cc2ccc3ccccc3c2)cc1`, for which the growth was -87.3% (active).
The value for `CC(=O)Nc1cccc(-n2cnc3cc(-c4ccc(O)cc4)ccc32)c1` was 78%; that for `O=S(=O)(Nc1ccc(-n2cnc3cc(-c4ccc(O)cc4)ccc32)cc1)C1CC1` was 94.2%.
The value for `Cn1cc(-c2nnc(N)nc2-c2cn(C)c3ccc(F)cc23)c2cc(F)ccc21` was 103%.
Next, `CSc1nccc(-c2c(-c3ccc(F)c(OCc4ccc(F)cc4)c3)nc3sccn23)n1`: 87.5%.
On to `CCNC(=NCCCN(C)C)N/C(N)=N/c1nc2ccccc2s1`, for which the growth was 93.1%.
With `C[C@H]1[C@H](C)CC[C@]2(COC(=O)c3cccnc3)CC[C@]3(C)C(=CC[C@@H]4[C@@]5(C)CCCNC(C)(C)[C@@H]5CC[C@]43C)[C@H]12`, the growth was 75%.
Regarding `CCN1C(=O)N(CC)C2SC(N/N=C/C=C/c3ccccc3OC)=NC21` (stereo not given), the growth is 60.2%.
For the compound `CC(=O)c1sc(Nc2cccc(Nc3nc(C)c(C)s3)c2)nc1C`, the growth is 71.5%.
The value for `COC[C@]12CC[C@@H](C)[C@H](C)[C@H]1C1=CC[C@@H]3[C@@]4(C)CCCNC(C)(C)[C@@H]4CC[C@@]3(C)[C@]1(C)CC2` was -59.6% (active); that for `CCOC(=O)/C(F)=C/C1CC1CCc1cccc(C(F)(F)F)c1` (stereo not given) was 98.8%.
As to `N#Cc1c(NC(=O)c2ccc(F)c(Cl)c2)sc2c1CCC(=O)C2`, the growth was -66.9% (active).
The value for `C=CCn1c(SCC(=O)Nc2cccc(C(=O)/C=C/c3ccc(Br)cc3)c2)nc2ccccc2c1=O` was 98.2%; that for `C#CCOc1ccc(C(Nc2cc(Cl)ccc2Cl)c2nnnn2C2CCCCC2)cc1` (stereo not given) was 107%.
Take `CC1CCc2c(sc3nc(SCC(=O)N/N=C/c4ccc(Cl)cc4)n(-c4ccccc4)c(=O)c23)C1` (stereo not given): the growth was 102%.
In the case of `CS(=O)(=O)c1nccc(-c2c(-c3ccc(F)c(OCCc4ccccc4)c3)nc3sccn23)n1`, the growth is 57.3%.
As for `C(=C(\C1=NCCN1)n1cnc2ccccc21)/c1ccc2ccccc2c1`, the growth is 79.4%.
Consider `COc1ccc(Cn2cc3c(c2-c2cc(OC)c(OC)c(OC)c2)CCCc2cnoc2-3)cc1`, for which the growth is 64.4%.
Take `COc1cc2c3c(n(CCCN4CCCC4)c(=O)c2cc1OC)-c1cc2c(cc1C3=O)OCO2`: the growth is -74.1% (active).
As for `O=C1c2c(c3c4cccnc4[nH]c3c3ccc4ccccc4c23)C(=O)N1CCN1CCNCC1`, the growth was 108%.
The value for `Cc1nc(-c2cc3ccccc3c(N3CCN(C)CC3)n2)cs1` was 107%.
As for `O=C1[C@H]2Cc3c([nH]c4ccccc34)[C@@H](c3c(Cl)cccc3Cl)N2C(=O)CN1C1CCN(Cc2ccccc2)CC1`, the growth was 93.1%.
Next, `O=C(Nc1ccc(-c2nc(-c3cccc(O)c3)c(-c3ccnc(Br)c3)[nH]2)cc1)c1ccccc1`: 34.2%.
Next, `O=C1c2c(c3c4cccnc4[nH]c3c3ccc4ccccc4c23)C(=O)N1CCN1CCCCC1`: 97%.
On to `O=S(=O)(NCCCNc1nccc(-n2cnc3ccccc32)n1)c1ccc(F)cc1`, for which the growth was 97.9%.
On to `C/C(=C(/c1ccc(O)cc1)c1ccc(OCCN2CCCCCC2)cc1)c1ccccc1`, for which the growth is 21%.
Regarding `c1ccc(-c2c(-c3ccccc3)[n+](Cc3ccc4ccccc4c3)c(-c3ccccc3)n2Cc2ccc3ccccc3c2)cc1`, the growth was -93.3% (active).
The value for `CC(=O)NC(C)(C)C(=O)N1CCC[C@H]1C(=O)NC(C)(C)C(=O)N[C@@H](C)C(=O)NC(C)(C)C(=O)NC(C)(C)C(=O)N[C@@H](CCC(N)=O)C(=O)NC(C)(C)C(=O)N[C@H](C(=O)NC(C)(C)C(=O)NCC(=O)N[C@@H](CC(C)C)C(=O)NC(C)(C)C(=O)N1CCC[C@H]1C(=O)N[C@H](C(=O)NC(C)(C)C(=O)NC(C)(C)C(=O)N[C@@H](CCC(N)=O)C(=O)N[C@@H](CCC(N)=O)C(=O)N[C@H](CO)Cc1ccccc1)C(C)C)C(C)C` was 32.1% [4.25 µM].
As to `CC(=O)NC(C)(C)C(=O)N[C@@H](C)C(=O)NC(C)(C)C(=O)N[C@@H](C)C(=O)NC(C)(C)C(=O)N[C@@H](C)C(=O)N[C@@H](CCC(N)=O)C(=O)NC(C)(C)C(=O)N[C@H](C(=O)NC(C)(C)C(=O)NCC(=O)N[C@@H](CC(C)C)C(=O)NC(C)(C)C(=O)N1CCC[C@H]1C(=O)N[C@H](C(=O)NC(C)(C)C(=O)NC(C)(C)C(=O)N[C@@H](CCC(N)=O)C(=O)N[C@@H](CCC(N)=O)C(=O)N[C@H](CO)CC1CCCCC1)C(C)C)C(C)C`, the growth was -17.1% [5 µM] (active).
With `Fc1ccc(-c2cc3nc(C(Cl)Cl)nc(-c4cccs4)n3n2)cc1`, the growth is 23.6%.
The value for `CN1C(=O)/C(=C/C=C/c2ccco2)SC1=S` was 83.9%; that for `O=C(COc1ccc(/C=C2\SC(=O)NC2=O)cc1)Nc1ccc(C(=O)/C=C/c2cc3ccccc3nc2Cl)cc1` was 99.2%; that for `Oc1ccc(CSc2nnc(-c3ccc(Br)cc3)o2)c2cccnc12` was 32.8%.
The value for `Brc1cccc(/C=N/Nc2nc(N/N=C/c3cccc(Br)c3)nc(N3CCOCC3)n2)c1` was 17.1%; that for `COc1ccc(N2CCN(C(=O)CSc3ccc(-c4nc5cc(C)c(C)cc5[nH]4)cn3)CC2)cc1` was 74.4%.
Next, `Cc1cc(F)cc(NS(=O)(=O)c2ccc(-c3cnc(C4CC4)o3)cc2)c1`: 60.4%; `COc1ccc([C@H]2[C@H](O)C(=O)N2c2cc(OC)c(OC)c(OC)c2)cc1Cl`: 63.6%; `N#Cc1c(NC(=O)c2ccccc2C(F)(F)F)sc2c1CCC(=O)C2`: -14.9% (active).
For `CC(C)=CCc1c(O)c(CC=C(C)C)c2c(c1O)C(=O)C1=C[C@@H]3C[C@H]4C(C)(C)O[C@@](C/C=C(\C)C(=O)O)(C3=O)[C@@]14O2`, the growth was -11.2% (active).
